Drawing on PubChem BioAssay AID504329 (Southern Research Specialized Biocontainment Screening …, 2011), this text covers inhibition for 60 compounds.

In all, about 340,000 compounds went through this assay and about 1,000 (0.29%) were called active. A selection follows. Measured potencies and affinities stand elsewhere. Unmarked numbers belong to inactive results. Rule as the data show it: inconclusive = inhibition above about 27% without an active follow-up result; inactive = below that.

A short description of the experiment: H1N1 influenza NS1A inhibitors, functional cell based assay (AID 504329). As to conditions: percent inhibition, at 12.5 µM, hits give high values.
Regarding `COC(=O)c1cc(OC)c(OC)cc1NC(=O)C(C)Sc1ccc(C)cc1` (stereo not given), the inhibition (as a rule, the change of the read-out against control, counted positive when it falls) was -9.85%.

As for `CC1(C)C2CC=C(CN3CCC(O)CC3)C1C2` (stereo not given), the inhibition is 4.73%.

As to `O=C(Nc1ccc(Cl)cc1)Nc1ccccn1`, the inhibition was -13.9%.

In the case of `COc1ccc(CNC(=O)Cn2nc(C(F)(F)F)c(Br)c2C)cc1`, the inhibition is -1.07%.

For `Nc1ccc(NC(=S)Nc2ccccc2)cc1`, the inhibition was 8.73%.

With `CC(C)(C)c1ccc(C(=O)NCCCNC(=O)c2ccccn2)cc1`, the inhibition was 0.93%.

Take `O=C(NCCNC(=O)c1ccccn1)c1ccc(F)cc1`: the inhibition is 4.55%.

With `C/C(=N\NC(=O)c1ccc(Cl)cc1)c1ccccn1`, the inhibition is -5.53%.

For the compound `CCOc1ccc(OCc2ccc(C(=O)N/N=C(\C)c3ccccn3)cc2)cc1`, the inhibition is -8.32%.

For the compound `CSc1ccc(CN(C)C(=O)c2cc(Cl)c3c(c2)OCCO3)cc1`, the inhibition was 0.05%.

Regarding `Cc1ccc(C)c(S(=O)(=O)N2CCN(C(=O)CCNS(=O)(=O)c3ccc(C)c(C)c3)CC2)c1`, the inhibition was 5.37%.

Take `Cc1ccc2nc(-c3cccc(S(=O)(=O)N4CCCC4)c3)cn2c1`: the inhibition is -1.58%.

In the case of `COc1ccc(C(=O)NCCc2c[nH]c3ccccc23)cc1S(=O)(=O)N1CCCCC1C` (stereo not given), the inhibition is -1.05%.

`Cc1c(-c2ccccc2)nc2ccccc2c1C(=O)Nc1ccncc1`: the inhibition was -4.14%.

As for `CC(C)=CCC[C@](C)(O[C@@H]1O[C@H](CO[C@@H]2OC[C@H](O[C@@H]3OC[C@@H](O)[C@H](O)[C@H]3O)[C@H](O)[C@H]2O)[C@@H](O)[C@H](O)[C@H]1O)C1CC[C@]2(C)C1[C@H](O)CC1[C@@]3(C)CC[C@H](O)C(C)(C)C3[C@@H](O)C[C@]12C` (stereo not given in full), the inhibition is -10.2%.

In the case of `CC(=O)N1CCN(c2ccc(NCc3ccc(Br)o3)cc2)CC1`, the inhibition was 6.1%.

In the case of `CC(=O)N1CCN(c2ccc(NCc3ccc(-c4cccc(Cl)c4)o3)cc2)CC1`, the inhibition was 23.9%.

For `C=CCn1c(CC(=O)Nc2ccc(C)cc2C)nnc1SCC(=O)N1CCOCC1`, the inhibition was -7.34%.

On to `C/C(=C\c1ccccc1)CN1CCN(c2cccc(Cl)c2)CC1`, for which the inhibition is -1.4%.

In the case of `COc1ccc(-c2nc(C)ncc2N=Nc2ccccc2)cc1`, the inhibition is 24.1%.

Turning to `COc1ccc(N=Nc2nc(-c3ccccc3)c(-c3ccccc3)[nH]2)cc1`, the inhibition is 13.8%.

As to `Cc1ncc(N=Nc2ccccc2)c(-c2ccccc2)n1`, the inhibition is 23.1%.

Regarding `Cc1ncc(N=Nc2ccc(F)cc2)c(-c2ccc(Cl)cc2)n1`, the inhibition was 10.6%.

For the compound `CSC1=N/C(=C/c2ccc(-n3cncn3)cc2)C(=O)N1`, the inhibition is 18.2%.

For the compound `CC(=NNC(=S)N1CCCCCC1)c1cccc2cccnc12`, the inhibition is 25.3%.

`Cc1cccc(C(=S)N2CCOCC2)n1`: the inhibition was -4.89%.

As to `CC(=NNC(=S)N1CC2CCC(CC2)C1)c1cccc(C)n1`, the inhibition is 23.1%.

As for `S=C(Nc1ccc2nc(-c3ccccn3)c(-c3ccccn3)nc2c1)N1CCCCC1`, the inhibition is -3.09%.

For `C/C(=N/O)c1ccccn1`, the inhibition was 1.41%.

Regarding `CSC(=S)N/N=C(\C)c1ccc(Br)cc1`, the inhibition was -6.45%.

For the compound `CC(=NNC(=S)N1CCN(c2ccccn2)CC1)c1ccccn1`, the inhibition was 15.8%.

On to `CSC(=S)N/N=C(\C)c1ccccc1`, for which the inhibition was -5.26%.

In the case of `O=C(CN1C(=O)c2ccc([N+](=O)[O-])cc2C1=O)Nc1ccccc1N1CCCC1`, the inhibition was -7.2%.

In the case of `Cc1ccsc1/C=N/Nc1nc(=O)[nH]nc1C`, the inhibition is 12%.

As for `O=[N+]([O-])c1cc([N+](=O)[O-])c(Oc2ccc(Br)cc2Br)cc1NN1CCCCC1`, the inhibition was -0.23%.

In the case of `NCCCC[C@H](N)c1nnc([C@H](CCC(=O)O)NC(=O)C2CCNCC2)o1`, the inhibition is 11.3%.

With `C[C@H]1CN([C@@H](C)CO)C(=O)c2cccc(NC(=O)c3ccncc3)c2O[C@H]1CN(C)C(=O)Nc1ccccc1`, the inhibition was -10.3%.

`S=C(NCc1ccccc1)N1CCN(C2CCCCC2)CC1`: the inhibition is -12%.

For `C/C(=N\NC(=O)C1CCCN(S(=O)(=O)c2ccccc2)C1)c1cccnc1` (stereo not given), the inhibition is -20.5%.

Take `S=C(Nc1ccccc1)N1CCN(C2CCCCC2)CC1`: the inhibition was 11.4%.

Take `C/C(=N\NC(=O)C1CCCN(S(=O)(=O)c2ccccc2)C1)c1ccncc1` (stereo not given): the inhibition is -23.8%.

`CC(=O)C1=C(O)C(=O)N(CCC(=O)O)C1c1ccccc1[N+](=O)[O-]` (stereo not given): the inhibition is -13.3%.

In the case of `Cc1ccc(Nc2ccc(S(=O)(=O)N3CCOCC3)cc2[N+](=O)[O-])c(C)c1`, the inhibition was 11.1%.

For the compound `Cc1ccccc1Nc1ccc(S(=O)(=O)N2CCOCC2)cc1[N+](=O)[O-]`, the inhibition was 12.2%.

As to `COc1ccc(C(=O)NCCc2nnc3ccc(SCC(=O)Nc4ccccc4)nn23)cc1`, the inhibition is -20%.

For `Cc1ccc(OCC(=O)N2CCC(N3CC(C)CC(C)C3)CC2)cc1` (stereo not given), the inhibition is 17%.

Turning to `O=C(O)COc1ccc(S(=O)(=O)NCCc2ccccc2)cc1`, the inhibition is -12%.

Take `Oc1ccccc1Nc1ccccn1`: the inhibition was -5.39%.

With `c1ccc(Nc2ccccn2)nc1`, the inhibition was -3.53%.

As to `O=C(O)c1ccccc1C(=O)c1ccc(F)c(F)c1`, the inhibition was 3.3%.

Regarding `O=C(NCCCNC(=O)c1cccnc1)c1ccc(Cl)cc1`, the inhibition is -0.27%.

As to `Cc1cccc(C)c1NC(=O)C(NC(=O)CN1C(=O)c2ccccc2C1=O)c1ccccc1` (stereo not given), the inhibition is -3.98%.

On to `C=C(CC)C(=O)c1ccc(OCC(=O)O)c(Cl)c1Cl`, for which the inhibition is 0.79%.

As to `Cc1cc(Cl)ccc1OCC(=O)O`, the inhibition was -1.09%.

Regarding `O=C(COC(=O)COc1ccc(Cl)cc1Cl)NC1CC1`, the inhibition is 0.21%.

Turning to `CN(CC(=O)Nc1ccccc1C(=O)NC1CC1)Cc1ccc(N(C)C)cc1`, the inhibition is 0.15%.

For `O=C(Nc1ccc2c(c1)C(=O)c1ccccc1-2)c1ccccc1`, the inhibition was -5.09%.

`Nc1c(Br)cc(Br)c2c1C(=O)c1c(cccc1S(=O)(=O)O)C2=O`: the inhibition was 5.84%.

For `Cc1cc(C)c(NC(=O)COC(=O)c2cccc3c2C(=O)c2ccccc2C3=O)c(C)c1`, the inhibition was 3.94%.

In the case of `Nc1ccc(NC(=O)c2ccccc2)c2c1C(=O)c1ccccc1C2=O`, the inhibition was 24.3%.
